# Screen size: about 2,000 compounds; about 25 (1%) were called active. Only a selection was taken, and actives are over-represented in it overall. A number with no mark means an inactive call.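 The calls were made as follows: active = log2 luciferase ratio at or below -0.5849, meaning signal at two thirds of solvent-only control or lower; inactive = the rest.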
# Assay: inhibitors of EIF4E gene expression, primary screen, cell-based, HT1080, luciferase reporter (AID 1224817);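 also: luciferase reports endogenous eIF4E expression since it is co-expressed from the native EIF4E locus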
# Details: HT1080 EIF4E-luc2 knock-in reporter, 16 h, at 2.5 µM, hits give low values
row,Compound,log2 luciferase activity ratio
1,OC(Cc1cccnc1)(c1ccccc1)c1ccccc1,-0.0482
2,OC1(c2ccccc2)c2ccccc2NC2=NCCN21 (configuration not stated),0.416
3,OC1C(O)C(O)C(O)C(O)C1O (configuration not stated),-0.102
4,O=C(O)CC1OCC=C2C[N+]3([O-])CCC45c6ccccc6NC4C1C2CC53 (configuration not stated),0.195
5,C[C@@H]1C[C@H]2[C@@H]3CCC4=CC(=O)C=C[C@]4(C)[C@@]3(Cl)[C@@H](Cl)C[C@]2(C)[C@@]1(O)C(=O)COP(=O)(O)O,0.28
6,CN(C)CCCn1c2c3ccccc3ccc2c2oc(=O)c3ccccc3c21,-0.461
7,CCCNc1ncnc2[nH]ncc12,-0.531
8,NNC(=O)Cc1cccnc1,0.269
9,Cc1cc(N2CCOCC2)nc2ccc(Cc3ccc4nc(N5CCOCC5)cc(C)c4c3)cc12,0.197
10,CNC(c1ccncc1)C(NC)c1ccncc1 (configuration not stated),0.0459
11,CN(C)CCC(=O)[C@@]1(O)CC[C@H]2[C@@H]3CC=C4C[C@@H](O)CC[C@]4(C)[C@H]3CC[C@@]21C,0.263
12,CC(C)(C)c1cc(Br)c(O)c(CN(Cc2cc(C(C)(C)C)cc(Br)c2O)C2CCCCC2)c1,0.147
13,CC[C@]12CCCN3CCc4c(n(c5ccccc45)C(=O)C1)[C@@H]32,-0.317
14,CC[C@@H]1CN(C)[C@H]2Cc3c([nH]c4ccccc34)C(=O)C[C@H]1C2C(=O)OC (some centres not stated),-0.243
15,C[C@@H]1C(=O)C[C@H]2C(C)(C)CCC[C@]2(C)[C@@]1(O)CCc1ccoc1,-0.608 (active)
16,Ic1ccc2c(c1)N(c1ccccc1)c1cc(N=c3ccc4nc5ccc(I)cc5n(-c5ccccc5)c-4c3)ccc1N2,0.338
17,CNC1C(OC2C(OC3C(O)C(O)C(N=C(N)N)C(O)C3N=C(N)N)OC(C)C2(O)/C=N/NC(N)=S)OC(CO)C(O)C1O (configuration not stated),-0.0125
18,C=C[C@]1(C)C[C@@H](OC(=O)CO)[C@@]2(C)[C@H](C)CC[C@]3(CCC(=O)[C@H]32)[C@@H](C)[C@@H]1O,0.127
19,Cc1ccc(S(=O)(=O)OCC(=O)O)cc1,0.01
20,COC(=O)C1OC(SCCN)C(O)C(O)C1O (configuration not stated),0.246
21,NC(Cc1c[nH]c2ccc([N+](=O)[O-])cc12)C(=O)O (configuration not stated),0.208
22,O=S1(=O)OC(c2ccc(O)cc2)(c2ccc(O)cc2)c2ccccc21,0.424
23,CCOc1ccc2c(ccc(/C=C\c3cc(C)c4cccnc4c3O)[n+]2C)c1,-0.823 (active)
24,O=C1Nc2ccccc2/C1=N\[O-].O=C1Nc2ccccc2/C1=N\[O-].[Cu+2],0.0071
25,NC(N)=NC(N)=Nc1ccc(S(N)(=O)=O)cc1,-0.0076
26,O=C(O)c1ccc(NS(=O)(=O)Cc2ccccc2)cc1,0.0192
27,CC(=O)CC(=O)Nc1ccc2ccccc2c1,0.376

# From PubChem BioAssay AID1224817 (Yan Lab, Georgia Cancer Center, Augusta University, 2016)
